Results filed as inconclusive are left out. Where a call stands in place of a potency, no number is given. Activity calls are given as the source filed them. Calls follow the shape of the dose curve; as a rule, active = well fitted activation curve with a large enough effect; inconclusive = small, poorly fitted or top-dose-only effect; inactive = flat fitted curve, though single readings scatter.
Potency is read from the fitted curve at half-maximal effect.

A short description of the assay: qHTS for Inhibitors of Cell Surface uPA Generation: Confirmatory Assay for Cherry-picked Compounds. The following applies: cell surface uPA activity generation, qHTS confirmation; series mostly up to 115 µM. The procedure, abridged:
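RAW 264.7 cells at 4000/well, incubated overnight, then treated with compounds. After 24 h at 37 C, viability was read by ATPlite luminescence. An increase in signal indicates blocked uPA-dependent LF entry.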
On the technique in general: Quantitative high-throughput screening tests each substance at several concentrations.
Take `CC(C)CN(C(=O)CN1CCC(C)CC1)c1c(N)n(CC(C)C)c(=O)[nH]c1=O`: the Potency result was “inactive”.
The entry for `Cc1ccc2oc(C(=O)N(Cc3ccc(N(C)C)cc3)C3CCS(=O)(=O)C3)c(C)c2c1` (stereo not drawn) is “inactive”.
As to `CC(C)OC(=O)c1ccc(N2CCN(c3ccccc3F)CC2)nc1`, the Potency result was “inactive”.
The entry for `Cc1ccc(CN2CCN(Cc3cc4ccccc4o3)CC2CCO)cc1` (stereo not drawn) is “inactive”.
As for `C=CCn1c(C)cc(C(=O)COC(=O)/C=C/c2cccc(OC)c2)c1C`, the Potency result was “inactive”.
As to `Cc1ccc(S(=O)(=O)N2CCOCC2)cc1NC(=O)CSc1nc(N)cc(N)n1`, the Potency result was “inactive”.
The entry for `C=CCn1c(SCc2ccc(C(=O)NCCO)cc2)nc2ccccc2c1=O` is “inactive”; for `O=C(Nc1ccc(Cl)cc1)Nc1nnc(-c2ccncc2)s1` it is “inactive”; for `CCN(CC)S(=O)(=O)c1cc(NC(=O)COC(=O)C2CCC2)ccc1C` it is “inactive”.
For `CCOC(=O)c1c(NC(=S)NC)sc2c1CCCC2`, the Potency result is “inactive”.
Take `COCCOc1ccc(C(F)(F)F)cc1NC(=O)COC(=O)Cc1c[nH]c2ccccc12`: the Potency entry is “inactive”.
With `COc1ccc(NC(=O)Nc2nnc(N3CCCCC3C)s2)cc1OC` (stereo not drawn), the Potency entry was “inactive”.
For the compound `COc1ccc(NS(=O)(=O)c2cccc(C(=O)NCc3ccccc3CN3CCCC3)c2)cc1`, the Potency is 7.36 µM (active).
As for `C=CCOC(=O)C1=C[C@@H](c2coc3ccccc3c2=O)C[C@@H](OCc2ccc(CO)cc2)O1`, the Potency entry was “inactive”.
For `COc1cc(NC(=O)COC(=O)c2cc(S(=O)(=O)N3CCCCC3)ccc2Cl)c(C)cc1[N+](=O)[O-]`, the Potency entry was “inactive”.
The entry for `CCOc1cc(C)c(S(=O)(=O)N2CCCCC2)cc1C` is “inactive”; for `CC(C(=O)Nc1nccs1)c1ccc([N+](=O)[O-])cc1` (stereo not drawn) it is “inactive”.
As for `Cc1cccc(Nc2ccc(NCc3ccccc3)nn2)c1`, the Potency entry is “inactive”.
On to `CCOc1ccc(NS(=O)(=O)c2coc(C(N)=O)c2)cc1`, for which the Potency result was “inactive”.
For the compound `CCOc1cc(C(=O)OCC(=O)c2cc(C)n(CC3CCCO3)c2C)ccc1OCC(=O)N1CCOCC1` (stereo not drawn), the Potency entry is “inactive”.
On to `O=C(C[n+]1ccccc1)Nc1ccccc1C(F)(F)F`, for which the Potency entry is “inactive”.
As for `Cc1ccc(NC(=O)CCCn2c(=S)[nH]c3ccsc3c2=O)cc1C`, the entry is “inactive”.
On to `Cc1ccc(S(=O)(=O)Nc2nc(C)cc(N/N=C/c3ccc(O)cc3)n2)cc1`, for which the Potency entry was “inactive”.
On to `CCCNC(=O)COc1coc(CN2CCN(c3ccccc3OC)CC2)cc1=O`, for which the Potency entry was “inactive”.
For the compound `CNC(=S)N1C2CCCC1CC(NC(=O)c1ccc(F)cc1)C2` (stereo not drawn), the Potency result is “inactive”.
For `Cc1cc(-c2ccccc2)nc(N/N=C/c2ccc(N(C)C)cc2)n1`, the Potency result was “inactive”.
As for `COC(=O)/C(C#N)=C\c1c(OC)[nH]c2ccccc12`, the entry is “inactive”; as for `CCOc1ccccc1N(CC(=O)Nc1ccc(OC)cc1)S(=O)(=O)c1ccccc1`, “inactive”; as for `COc1ccc2c(ccn2S(=O)(=O)c2ccccc2)c1`, “inactive”.
As for `O=C(CNC(=O)N1CC(=O)Nc2ccccc21)Nc1cc(Cl)ccc1Cl`, the Potency entry is “inactive”.
As for `Cc1cc(C)c(NC(=O)Cn2nnc(C(=O)NCc3ccc4c(c3)OCO4)c2N)c(C)c1`, the entry is “inactive”.
Turning to `O=C(Nc1c(C(=O)O)oc2ccc(Br)cc12)c1ccccc1`, the Potency result is “inactive”.
As for `Cc1ccc(NC(=O)CS(=O)Cc2nc(-c3ccc(C)cc3)oc2C)cc1` (stereo not drawn), the entry is “inactive”.
As for `O=c1ccc(S(=O)(=O)N2CCCC2)c[nH]1`, the entry is “inactive”; as for `Cc1cc(C)c(S(=O)(=O)N2CCCOC2CNC(=O)C(=O)NCc2cccs2)c(C)c1` (stereo not drawn), “inactive”; as for `O=C(NCc1ccc2c(c1)OCO2)c1ccccn1`, “inactive”.
For the compound `O=C(COc1ccc(C(=S)N2CCOCC2)cc1)N1CCOCC1`, the Potency result is “inactive”.
The entry for `CCc1nccn1CCC(=O)N1CCc2c([nH]c3ccccc23)C1CC(C)C` (stereo not drawn) is “inactive”.

(Values after PubChem BioAssay AID720519 (National Center for Advancing Translational Sciences (NCATS), 2013).)
